# Compounds with a hit are over-represented: about 4.1% of the library has one in this group of screens.
# DAX1 inh-1 – DAX1 (NR0B1) inhibitors on StAR promoter, primary screen, cell-based, luminescence, SF-1 (NR5A1), full-length DAX-1. inhibition, % at 6.8 µM. HEK293T StAR-luciferase reporter, SF-1/DAX-1 repression relief. 1.1% of 370,000 active;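 active = inhibition above the mean over all tested compounds plus 3 SD, cut at about 3.6% in these data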;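 also: 0% = DAX-1 cells with DMSO and 100% = cells lacking DAX-1 with DMSO; higher inhibition means more luminescence from relief of DAX-1 repression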
# DAX1 inh-2 – DAX1 (NR0B1) inhibitors, primary screen, cell-based, HEK293, Gal4-DAX1, luciferase luminescence. AID 504766, 2011. inhibition, % at 6.75 µM. 0.99% of 340,000 active. Nuclear receptor subfamily 0 group B member 1 (Homo sapiens), P51843. HEK293 Gal4-DAX1 luciferase reporter;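 active = inhibition above the mean over all tested compounds plus 3 SD, cut at about 4.2% in these data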;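 also: 0% = DAX1-transfected cells with DMSO and 100% = empty-vector control cells with DMSO; inhibition shows as a rise in luminescence from relieved DAX1 repression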
# Target sequence (P51843 207-470 limits assumed): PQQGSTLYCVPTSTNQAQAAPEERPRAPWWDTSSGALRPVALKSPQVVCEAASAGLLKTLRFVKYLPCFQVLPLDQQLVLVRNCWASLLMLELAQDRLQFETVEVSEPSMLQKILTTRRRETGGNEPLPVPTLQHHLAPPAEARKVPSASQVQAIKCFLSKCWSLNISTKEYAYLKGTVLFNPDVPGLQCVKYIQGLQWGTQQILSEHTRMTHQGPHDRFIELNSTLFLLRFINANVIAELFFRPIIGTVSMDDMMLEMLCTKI
# hgDAF12 agonist – H. glycines DAF-12 receptor agonists, primary screen, cell-based, luminescence, HEK293, GAL4 fusion, UAS-luciferase; Nuclear hormone receptor DAF-12 (Heterodera glycines), GAL4 fusion; HEK293 GAL4-hgDAF12 UAS-luciferase reporter, agonist luminescence; normalized to butyrate control; activation, % at 6.8 µM; 1.8% of 370,000 active; AID 687014, 2013;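 active = activation above a cutoff set at the mean of all screened compounds plus 3 SD, cut at about 10% in these data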;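 also: 0% = DMSO wells and 100% = sodium butyrate wells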
# hcDAF12 agonist – H. contortus DAF-12 nuclear receptor activators, primary screen, cell-based, luminescence, HEK293, lit1-tk-luc reporter; HEK293 hcDAF-12 lit1-tk-luc reporter; 0% DMSO, 100% Δ7-dafachronic acid; activation, % at 6.8 µM; 1.4% of 370,000 active; AID 652067, 2013;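 active = activation above the mean of all tested compounds plus 3 SD, cut at about 5.5% in these data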;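 also: 100% = response to 3 µM Δ7-dafachronic acid high control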
# ssDAF-12 act – S. stercoralis DAF-12 nuclear receptor activators, primary screen, cell-based, luminescence, HEK293, GRIP1 co-expression, lit1-tk-luc; Nuclear hormone receptor DAF-12 (Strongyloides stercoralis); 1% of 370,000 active; activation, % at 6.8 µM; HEK293 ssDAF-12/GRIP1 lit1-tk-luc reporter; % of 3 µM dafachronic acid response; AID 652126, 2013;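 active = activation above the mean over all tested compounds plus 3 SD, cut at about 0.9% in these data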;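 also: 0% = DMSO-only wells and 100% = 3 µM delta7-dafachronic acid wells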
# * = called active by the depositor; / = not tested or not shown.
SMILES,DAX1 inh-1,DAX1 inh-2,hgDAF12 agonist,hcDAF12 agonist,ssDAF-12 act
NC(=S)N/N=C/c1c[nH]c2ccccc12,0,-1,1,5,1.8*
COC(=O)[C@]12C[C@H](CC(=O)N3CCSCC3)C(=O)N(Cc3ccccc3)C1=C[C@H](C1CCCC1)O[C@@H]2C,-1,/,-1,1,-1
O=C(NN1C(=O)c2ccccc2NC1c1ccccn1)c1ccc([N+](=O)[O-])cc1 (centres undefined),0,-2,1,-2,1.0*
S=C(Nc1ccccc1)N1CCN(c2ccccn2)CC1,-1,0,-3,-2,1.9*
COc1ccc(OC)c(S(=O)(=O)N2CCCCC2C(=O)N2CCN(Cc3ccc(F)cc3)CC2)c1 (centres undefined),-3,/,0,-3,-2
C/C(=N\NC(=O)c1nn(C)cc1Cl)c1ccncc1,1,1,10,2,0
COc1ccc(NC(=O)N(C)C[C@@H]2OCc3cnnn3CCCC(=O)N([C@@H](C)CO)C[C@@H]2C)cc1,0,/,2,0,0
O=C(N/N=C/CCc1ccccc1)c1ccccc1,3,1,11*,1,0
Fc1ccc(-c2ccc3c(n2)CCCN3Cc2ccccn2)cc1,3.8*,/,7,2,-1
CC1CCCCN1C(=O)COC(=O)c1cc(Cl)c2c(c1)OCO2 (centres undefined),3.7*,3,9,3,-1
O=C(N[C@H](C(=O)N1CCC[C@H]1C(=O)NCCc1ccccc1Cl)c1ccccc1)c1ccc(Cl)c(Cl)c1,0,/,-2,-2,-1
CSCCC(N=C(NS(=O)(=O)c1ccccc1)c1ccccc1)C(=O)O (centres undefined),-1,0,-2,-2,2.4*
COC(=O)c1cc(=O)c2c([N+](=O)[O-])ccc(OC)c2o1,0,4.6*,-1,-2,-1
COc1ccc(NC(=O)Nc2ccc(OC)cc2)cc1,1,1,6,0,0
Cc1c(C)c2ccc(OC(C)C(=O)N[C@@H](Cc3c[nH]c4ccccc34)C(=O)O)c(C)c2oc1=O (some centres undefined),1,4,2,5.9*,-1
CCOc1ccc(/C=N/O)cc1,-1,0,3,1,-1
CC1CCc2nn(CC(=O)N3CCc4ccccc43)cc2C1 (centres undefined),1,4.6*,3,3,0
COc1ccc(-c2nc3ccccc3c(=O)n2Cc2ccccc2)cc1COc1ccc(NC(C)=O)cc1,/,/,-8,-5,-2
O=C(O)/C=C/c1ccc(O)c(O)c1,1,0,1,0,-1
C=CCN=C1NC(c2ccccc2C(F)(F)F)C(C(=O)OC)=C(C)N1Cc1ccccc1C(F)(F)F (centres undefined),0,/,-1,1,-1
CC(/C=N/NC(=O)CSc1nnc(SCc2ccc(C)cc2)s1)=C\c1ccco1,0,/,1,-2,-1
Cc1ccc(NC(=S)Nc2cccc3ccccc23)cc1,-2,2,1,3,1.0*
Cn1cccc1/C=N/NC(=O)c1ccncc1,0,/,-1,6.2*,-1
CC(C)c1ccc(Nc2nnc(SCC(=O)NCC3CCCO3)s2)cc1 (centres undefined),1,1,12*,0,-1
Cc1ccc(NC(=O)COC(=O)CCC(=O)c2cccs2)c(Br)c1,1,0,1,-1,-1
SMILES,DAX1 inh-1,DAX1 inh-2,hgDAF12 agonist,hcDAF12 agonist,ssDAF-12 act
Cc1cc(C)c(C(=O)CN2C(=O)NC3(CCC(C)CC3)C2=O)cc1C (centres undefined),1,-1,1,0,-2
COC(=O)N1CCCCC1c1cc(C(=O)Nc2ccc3c(c2)OCO3)no1 (centres undefined),0,/,0,0,-1
CCN(CC)S(=O)(=O)c1ccc2oc(Nc3ccccc3)nc2c1,0,1,4,2,0
Cc1cccc(OCCNC(=O)c2cncc(Br)c2)c1,0,1,2,0,3.3*
Cc1cccc(Cn2cc(CN3CC(N4CCN(CCOC(=O)c5cc6ccccc6o5)CC4)CS3(=O)=O)nn2)c1 (centres undefined),0,/,-1,1,0
O=C(CSc1nnc(NC2CCCCC2)s1)N1CCOCC1,4.1*,1,5,3,-1
COc1cccc2cc(-c3nc4ccccc4o3)c(=O)oc12,2,4.4*,11*,2,0
Cc1ccc(-n2c(SCC(=O)c3ccc(Br)cc3)nnc2-c2ccncc2)cc1,-1,/,-2,-3,-2
O=C(CCO)c1ccc(O)cc1,1,4.3*,3,-1,-1
Brc1ccc(-c2noc(CCc3ccccc3)n2)cc1,1,4.7*,3,-1,-1
COc1cc2c(cc1/C=C/C(=O)O)OC(C)C2 (centres undefined),0,0,0,-1,-1
Cc1cc2[nH]c(=O)c(=O)[nH]c2cc1S(=O)(=O)Nc1ccccc1F,-1,4.6*,-1,-1,-1
CN(CCCC1CCCC1)C(=O)CCc1nnc(-c2ccccc2)o1,1,5.4*,12*,3,0
O=C(Cc1cccs1)N/N=C/C(Cl)=C/c1ccccc1,2,1,12*,3,-1
CC(/C=C/c1ccco1)=N\NC(=O)c1cccc(Cl)c1,1,1,6,3,0
O=C1CCC[C@H]2Cc3nc4ccccc4cc3C[C@]23CCCN13,/,/,-1,3,-1
COc1ccc(C(=O)Nc2ccc(S(=O)(=O)Nc3cc(C)nc(C)n3)cc2)cc1OC,3,1,0,-2,-2
O=C(COc1ccccc1F)NNC(=O)c1cccc(-n2cccc2)c1,1,1,1,6.3*,-1
CN(C)c1ccc(/C=C2\SC(N3CCCCC3)=NC2=O)cc1,-1,4.6*,-2,0,-2
CC(C)c1ccc(OC[C@@H](O)CN2CCC(C(O)(c3ccccc3)c3ccccc3)CC2)cc1,-1,/,-2,0,-2
O=C(NCc1ccco1)c1ccc(-c2ccccc2Cl)o1,1,7.0*,5,2,-1

# Source: PubChem (The Scripps Research Institute Molecular Screening Center)
